The values that follow come from PubChem BioAssay.

The nature of assay [1]: binders of probe aFSTL3 on microarray, primary screen, stem cell growth factor project, biochemical, small-molecule microarray, fluorescence 635/667 (AID 1064).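 Further: measures binding of the biotinylated anti-FSTL3 antibody to printed compounds.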 Conditions: higher = more signal.
Assay [2] is described as follows: binders from COS7 lysate, DM2A8 probe, primary screen, torsin A project, cell lysate, small-molecule microarray, fluorescence 635/667 (AID 1065). Conditions: higher = more signal, COS7 lysate expressing mutant human TOR1A.
Assay [3] is described as follows: binders of probe aFGF2 on microarray, primary screen, stem cell growth factor project, biochemical, small-molecule microarray, fluorescence 635/667 (AID 1067).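 Further: measures binding of biotinylated aFGF2 protein to printed compounds on slides; z-score merges feature fluorescence and signal-to-noise across triplicate slides.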 The settings on record: higher = more signal.
Assay [4] in a line: binders of probe aFGF10 on microarray, primary screen, stem cell growth factor project, biochemical, small-molecule microarray, fluorescence 635/667 (AID 1071).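 Further: score merges 667 nm spot intensity and signal to noise from triplicate slides.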 The settings on record: higher = more signal.
Assay [5] concerns the target Neurogenic locus notch homolog protein 2 (Homo sapiens) (UniProt Q04721). Nature of the assay: Notch2 binders on small-molecule microarrays, primary screen, biochemical, small-molecule microarray, 635 nm fluorescence, stem cell growth factors (AID 1073). Conditions: Notch2 binding, higher = more signal.
Assay [6] addresses Pro-neuregulin-1, membrane-bound isoform (Homo sapiens) (UniProt Q02297). Description: NRG1 binders on small-molecule microarrays, primary screen, psychiatric disease protein project, biochemical, small-molecule microarray, fluorescence 635/667 (AID 1075).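 Further: score combines 667 nm spot fluorescence with signal to noise.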 Conditions: NRG1 binding, 635 nm fluorescence, higher = more signal.
The subject of assay [7] is Neuregulin-1 EGF-like domain. Description: binders of neuregulin-1 EGF-like domain, primary screen, biochemical, small-molecule microarray, 635 nm fluorescence (AID 1081).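 Further: binding of the protein to compounds printed on small-molecule microarray slides.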 The settings on record: small-molecule microarray binding, higher = more signal.
Assay [8] in a line: FRG1 promoter luciferase signal modulators, primary screen, FRG1 inhibition for FSHD, cell-based, C2C12 myotubes, firefly/Renilla luciferase, luminescence (AID 1084). Conditions: higher = more signal, called active from +8 up or from −8 down.
Assay [9] can be described thus: binders of probe aFST on microarray, primary screen, stem cell growth factor project, biochemical, small-molecule microarray, fluorescence 635/667 (AID 1086).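 Further: score merges 667 nm fluorescence with signal-to-noise of each printed compound spot.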 Conditions: higher = more signal.
Assay [10] can be described thus: binders of probe aHhip on microarray, primary screen, stem cell growth factor project, biochemical, small-molecule microarray, fluorescence 635/667 (AID 1087).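 Further: score merges spot fluorescence at 667nm with spot signal to noise ratio.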 Conditions: higher = more signal.

Active and inactive are the calls of the source.

Chain of Pro-neuregulin-1, membrane-bound isoform (Homo sapiens) (Q02297 whole entry, looked up, the tested form may be a part, canonical isoform): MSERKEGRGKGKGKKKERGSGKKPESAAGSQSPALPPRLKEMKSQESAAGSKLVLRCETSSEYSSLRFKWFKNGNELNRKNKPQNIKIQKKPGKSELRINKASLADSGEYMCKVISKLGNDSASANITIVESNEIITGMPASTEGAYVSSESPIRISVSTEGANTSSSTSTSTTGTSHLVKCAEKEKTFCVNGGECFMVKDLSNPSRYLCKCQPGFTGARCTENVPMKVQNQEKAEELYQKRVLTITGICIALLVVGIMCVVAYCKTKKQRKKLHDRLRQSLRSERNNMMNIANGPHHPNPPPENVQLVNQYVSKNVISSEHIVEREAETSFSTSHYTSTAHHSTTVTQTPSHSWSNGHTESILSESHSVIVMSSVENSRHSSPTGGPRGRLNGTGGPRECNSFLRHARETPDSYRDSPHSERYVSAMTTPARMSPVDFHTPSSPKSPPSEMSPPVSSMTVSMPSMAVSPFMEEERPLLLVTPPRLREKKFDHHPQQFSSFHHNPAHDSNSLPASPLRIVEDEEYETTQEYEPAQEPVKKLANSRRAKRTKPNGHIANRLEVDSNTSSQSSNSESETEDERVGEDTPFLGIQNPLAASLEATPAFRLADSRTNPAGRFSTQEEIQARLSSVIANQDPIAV
Chain of Neurogenic locus notch homolog protein 2 (Homo sapiens) (Q04721 whole entry, looked up, canonical isoform): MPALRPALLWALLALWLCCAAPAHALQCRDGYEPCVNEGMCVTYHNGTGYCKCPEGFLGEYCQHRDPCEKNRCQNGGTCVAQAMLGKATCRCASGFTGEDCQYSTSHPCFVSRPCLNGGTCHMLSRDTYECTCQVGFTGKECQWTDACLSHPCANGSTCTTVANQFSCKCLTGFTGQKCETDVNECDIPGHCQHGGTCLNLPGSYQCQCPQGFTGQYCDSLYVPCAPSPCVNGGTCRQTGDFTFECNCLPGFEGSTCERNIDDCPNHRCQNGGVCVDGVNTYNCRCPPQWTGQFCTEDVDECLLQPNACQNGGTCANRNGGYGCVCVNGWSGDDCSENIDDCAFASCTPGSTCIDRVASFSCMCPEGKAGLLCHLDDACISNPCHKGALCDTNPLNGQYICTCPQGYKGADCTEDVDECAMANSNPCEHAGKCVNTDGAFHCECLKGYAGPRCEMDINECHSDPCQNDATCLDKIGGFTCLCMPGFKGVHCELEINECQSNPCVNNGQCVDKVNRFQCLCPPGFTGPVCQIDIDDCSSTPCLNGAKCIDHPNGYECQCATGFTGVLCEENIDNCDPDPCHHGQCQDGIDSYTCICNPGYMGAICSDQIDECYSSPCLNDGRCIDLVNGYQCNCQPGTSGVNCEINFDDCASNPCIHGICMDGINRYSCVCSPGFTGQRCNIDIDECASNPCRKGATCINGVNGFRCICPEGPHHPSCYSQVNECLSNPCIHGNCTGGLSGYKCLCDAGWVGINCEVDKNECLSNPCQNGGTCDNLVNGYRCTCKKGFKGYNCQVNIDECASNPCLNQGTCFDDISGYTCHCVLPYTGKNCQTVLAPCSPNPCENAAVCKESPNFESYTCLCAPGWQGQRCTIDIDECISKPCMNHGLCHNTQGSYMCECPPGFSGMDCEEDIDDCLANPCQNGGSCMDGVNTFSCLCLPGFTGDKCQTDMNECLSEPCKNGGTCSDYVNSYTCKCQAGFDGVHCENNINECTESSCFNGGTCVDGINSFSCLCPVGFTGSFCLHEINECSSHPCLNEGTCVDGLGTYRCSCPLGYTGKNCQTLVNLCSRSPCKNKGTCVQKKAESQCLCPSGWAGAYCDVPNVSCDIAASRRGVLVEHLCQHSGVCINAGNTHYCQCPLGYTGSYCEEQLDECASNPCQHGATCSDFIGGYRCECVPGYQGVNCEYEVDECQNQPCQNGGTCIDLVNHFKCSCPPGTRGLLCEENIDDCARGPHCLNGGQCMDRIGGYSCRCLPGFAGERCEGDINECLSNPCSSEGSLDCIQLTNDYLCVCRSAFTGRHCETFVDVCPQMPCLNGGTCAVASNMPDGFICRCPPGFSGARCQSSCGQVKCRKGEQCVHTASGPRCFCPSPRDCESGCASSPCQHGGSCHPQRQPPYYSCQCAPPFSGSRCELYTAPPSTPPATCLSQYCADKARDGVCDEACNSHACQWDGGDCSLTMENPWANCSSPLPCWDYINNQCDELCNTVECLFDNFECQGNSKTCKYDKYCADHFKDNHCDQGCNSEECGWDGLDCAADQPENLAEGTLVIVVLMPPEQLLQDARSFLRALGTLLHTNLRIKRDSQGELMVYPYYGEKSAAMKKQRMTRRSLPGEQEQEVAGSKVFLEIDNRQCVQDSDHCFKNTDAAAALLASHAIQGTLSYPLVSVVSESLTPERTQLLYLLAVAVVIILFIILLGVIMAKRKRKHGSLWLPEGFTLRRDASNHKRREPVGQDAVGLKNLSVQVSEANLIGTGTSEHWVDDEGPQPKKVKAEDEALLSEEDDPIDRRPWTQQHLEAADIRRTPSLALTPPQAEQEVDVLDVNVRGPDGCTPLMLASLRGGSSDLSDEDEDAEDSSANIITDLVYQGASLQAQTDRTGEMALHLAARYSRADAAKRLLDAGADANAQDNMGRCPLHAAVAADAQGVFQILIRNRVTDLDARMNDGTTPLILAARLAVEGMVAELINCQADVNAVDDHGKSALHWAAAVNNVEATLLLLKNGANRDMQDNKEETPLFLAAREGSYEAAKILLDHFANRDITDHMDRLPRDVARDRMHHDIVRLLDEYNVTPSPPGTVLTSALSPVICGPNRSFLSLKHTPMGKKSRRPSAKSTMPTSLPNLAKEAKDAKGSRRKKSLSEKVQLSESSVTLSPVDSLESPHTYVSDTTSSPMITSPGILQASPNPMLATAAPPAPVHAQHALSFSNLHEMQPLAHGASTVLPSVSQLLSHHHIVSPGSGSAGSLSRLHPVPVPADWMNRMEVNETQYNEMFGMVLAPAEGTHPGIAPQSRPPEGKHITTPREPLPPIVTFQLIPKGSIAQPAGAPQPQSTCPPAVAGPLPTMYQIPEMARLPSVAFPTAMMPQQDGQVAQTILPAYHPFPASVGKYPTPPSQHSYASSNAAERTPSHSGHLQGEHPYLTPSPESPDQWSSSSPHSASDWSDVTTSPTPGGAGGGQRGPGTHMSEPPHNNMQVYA

Regarding `COc1ccc(COC(=O)NN=C2C[C@@H](O)[C@@H](O)[C@@H]3[C@@H]4C(=O)N(Cc5ccccc5)C(=O)[C@@H]4CC[C@H]23)cc1`, the composite z-score in assay [1] is 1.51; in assay [2], 0.111; in assay [3], -0.0574; in assay [4], 0.009; in assay [5], -0.234; in [6] it was -0.318. The composite z-score was -0.411 in [7], 1.39 in assay [9] and -0.284 in assay [10]. Also, the z-score in assay [8] was 0.319 (inactive).

Turning to `COc1cccc([C@H]2Oc3ccc(OC)cc3C(=NOC(C)CN3CCCCc4nc(C)c(C)cc43)[C@@H]2O)c1` (stereo not given in full), the composite z-score in assay [1] was 0.161; in assay [2], -0.0173; in assay [3], -0.0005; in assay [4] it was 0.561; in [5] it was 0.0879; in assay [6], 0.996. The composite z-score in assay [7] was 0.632; in assay [9], -0.0285; in assay [10], 0.0854. Besides, in [8], the z-score was -2.06 (inactive).

As to `CCOC(=O)[C@H](CC(C)C)NC(=O)CCC1CC(OC(=O)NCCc2ccc(F)cc2)CC2(CCCC(COC(=O)NCCC(C)C)O2)O1` (stereo not given in full), the composite z-score was -0.44 in assay [1]; 0.289 in assay [2]; -0.083 in [3]; 0.297 in assay [4]; -0.383 in [5]; 0.797 in assay [6]. In addition, the composite z-score in assay [7] is 0.98; in assay [9], -0.128; in assay [10] it was 0.0722. For the same compound, the z-score in assay [8] is 1.25 (inactive).

For the compound `CCOC(=O)NN=C1C[C@@H](O)[C@@H](O)[C@@H]2[C@@H]3C(=O)N([C@@H](C)c4ccccc4)C(=O)[C@@H]3CC[C@@H]12`, the composite z-score is -0.291 in [1]; 2.08 in assay [2]; -0.0934 in assay [3]; 0.393 in assay [4]; 0.601 in [5]; -0.133 in assay [6]. Also, the results for the composite z-score in assay [7], in [9] and in assay [10] were 0.11, 0.517 and -0.0994, respectively. For the same compound, the z-score in assay [8] is 0.696 (inactive).

With `CO[C@H]1COC(=O)CC=C[C@@H](C)[C@H](NS(=O)(=O)c2ccc(C)cc2)COC(=O)CCC[C@@H]1C`, the composite z-score in [1] was -0.366; in assay [2], 0.906; in [3] it was -0.154; in [4], 0.21; in [5], 0.18; in assay [6] it was -0.25. Besides, the values for the composite z-score in [7], in assay [9] and in [10] were 0.185, -0.225 and -0.635, respectively. In addition, the z-score in assay [8] was 0.408 (inactive).

`Cc1ccc(S(=O)(=O)N[C@H]2COC(=O)CC=C[C@@H](C)COC(=O)CC=C[C@@H]2C)cc1`: the composite z-score in [1] was -0.537; in assay [2], 0.604; in assay [3] it was -0.135; in [4] it was 0.0963; in [5], -0.094; in assay [6], -0.326. Also, the composite z-score in assay [7] was -0.0175; in assay [9], -0.135; in assay [10] it was -0.466. Moreover, the z-score in assay [8] was 0.999 (inactive).

For `COc1ccc(O[C@H]2C=C[C@@H](c3ccccc3)O[C@@H]2CON=C(C)C)cc1`, the composite z-score in [1] was 0.332; in [2], -0.0694; in assay [3], 0.0333; in assay [4] it was -0.531; in assay [5] it was -0.286; in assay [6], 0.112. The composite z-score is -0.0241 in assay [7], -0.195 in assay [9] and 0.107 in assay [10]. Moreover, the z-score in assay [8] was 0.359 (inactive).

With `C[C@@H](c1ccccc1)N1C(=O)[C@H]2[C@H]3[C@H](O)[C@H](O)CC(=NO[C@@H]4O[C@H](CO)[C@@H](O)[C@H](O)[C@H]4O)[C@@H]3CC[C@H]2C1=O`, the composite z-score was -0.395 in [1]; 0.764 in assay [2]; -0.0428 in assay [3]; 0.306 in assay [4]; 0.641 in assay [5]; -0.319 in [6]. Besides, the values for the composite z-score in [7], in assay [9] and in assay [10] were 0.752, 0.205 and -0.0618, respectively. Moreover, the z-score in [8] was 0.19 (inactive).

Regarding `CO[C@H]1COC(=O)[C@H](C)NC(=O)[C@@H](C)COC(=O)[C@H]2CCCN2C(=O)CC=C[C@H]1C`, the composite z-score in assay [1] was -0.403; in assay [2], 1.06; in assay [3], -0.216; in [4], 0.347; in [5] it was 0.338; in assay [6] it was -0.499. Also, the figures for the composite z-score in assay [7], in [9] and in assay [10] were 0.175, -0.0694 and -0.179, respectively. The z-score in [8] is -0.345 (inactive).

For `CC(C)=CCCC(C)=CCON=C1C[C@@H](O)[C@@H](O)[C@@H]2[C@@H]3C(=O)N(c4cccc(Oc5ccccc5)c4)C(=O)[C@@H]3CC[C@@H]12`, the composite z-score is -0.473 in assay [1]; -0.314 in [2]; -0.0962 in [3]; 0.341 in assay [4]; 0.521 in assay [5]; 0.938 in assay [6]. In addition, the figures for the composite z-score in assay [7], in assay [9] and in [10] were 0.972, 0.34 and -0.0994, respectively. Moreover, the z-score in assay [8] is 0.508 (inactive).

Consider `CCCCC#C[C@@H]1C=C[C@H](OC(C)=O)[C@@H](COC(C)=O)O1`, for which the composite z-score in assay [1] was -0.515; in assay [2], 0.37; in [3] it was -0.112; in [4], 0.319; in assay [5], 0.617; in assay [6] it was 0.304. For the same compound, the values for the composite z-score in [7], in [9] and in assay [10] were 0.0329, 0.0643 and -0.134, respectively. Also, the z-score in [8] is -1.28 (inactive).

In the case of `O=C1C=C[C@@H](O)[C@@H]2[C@@H]3C(=O)N(c4ccc(F)cc4F)C(=O)[C@@H]3CC[C@@H]12`, the composite z-score is -0.298 in assay [1]; 0.55 in assay [2]; -0.0493 in [3]; 0.547 in [4]; 0.611 in assay [5]; 0.12 in assay [6]. Besides, the composite z-score in assay [7] is 0.384; in assay [9], 0.142; in assay [10], -0.0994. Also, the z-score in [8] is -0.996 (inactive).

As for `C[n+]1ccc(-c2ccc(CO)cc2)cc1`, the composite z-score is 0.772 in assay [1]; -0.688 in [2]; -0.131 in assay [3]; -0.116 in assay [4]; 1.08 in assay [5]; 0.0728 in assay [6]. Besides, the results for the composite z-score in [7], in assay [9] and in [10] were 0.0658, -0.0846 and 0.0053, respectively. In addition, the z-score in assay [8] is 0.65 (inactive).

For the compound `CC(C)=NOC[C@@H](C)[C@H](OCc1ccccc1)C(C)C`, the composite z-score was 0.245 in [1]; -0.381 in [2]; -0.147 in assay [3]; -0.303 in assay [4]; -0.885 in [5]; -0.277 in [6]. For the same compound, the composite z-score in assay [7] is -0.372; in assay [9], -0.21; in assay [10] it was 0.163. Besides, the z-score in assay [8] is 0.755 (inactive).
